From PubChem BioAssay (NCATS)
Records with an inconclusive call do not appear. A call without a number means that no potency is given here. Activity calls are given as the source filed them. The call rests on the fitted dose curve; in most records, active means well fitted inhibition curve with a large enough effect; inconclusive means small, poorly fitted or top-dose-only effect; inactive means flat fitted curve, though single readings scatter.
Potency means the concentration at half of the fitted maximal effect.

What follows are compounds tested on ATS95 (assay: qHTS profiling for inhibitors of Plasmodium falciparum proliferation (AID 504749; further: nearly all actives have a fitted effect of over 60% in size)). Conditions: P. falciparum in erythrocytes, SYBR Green DNA, 72 h; series mostly up to 28.7 µM.
Procedure, shortened: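 Readout was DNA-dye fluorescence from lysed cultures, ex 485/em 535 nm. Parasitized red cells had grown 72 h with compound; data scaled between 0.29 uM artemisinin and DMSO wells and corrected using vehicle-only plates.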
With `COc1cc2c(cc1OC)CC(=O)N(CCCN(C)C[C@H]1Cc3cc(OC)c(OC)cc31)CC2` the Potency was “inactive”.
With `Clc1ccc(COC(Cn2ccnc2)c2ccc(Cl)cc2Cl)c(Cl)c1` (centres undefined) the Potency was 3.98 µM (active).
With `O=C(O)c1nc(=O)[nH]c(=O)[nH]1` the Potency was “inactive”.
With `CS(=O)(=O)c1ccc(C2=C(c3ccccc3)C(=O)OC2)cc1` the Potency was “inactive”.
For `NS(=O)(=O)c1cc(Cl)c(Cl)c(S(N)(=O)=O)c1`, the Potency was “inactive”.
In the case of `N#CC(c1ccc(Cl)cc1)c1c(Cl)cc(-n2ncc(=O)[nH]c2=O)cc1Cl` (centres undefined), the Potency is reported as “inactive”.
`COc1ccnc(CS(=O)c2nc3ccc(OC(F)F)cc3[nH]2)c1OC` (centres undefined) was tested, and the Potency was “inactive”.
For `N#Cc1c(N(CC(=O)O)CC(=O)O)sc(C(=O)O)c1CC(=O)O`, the Potency was “inactive”.
In the case of `C=C1c2cccc(O)c2C(O)=C2C(=O)[C@@]3(O)C(O)=C(C(N)=O)C(=O)[C@@H](N(C)C)[C@@H]3[C@@H](O)[C@H]12`, the Potency is reported as “inactive”.
